Growth data for eight compounds are collected here from PubChem BioAssay (NCI).

Some test systems named below: DU-145 prostate; K-562 leukemia; MALME-3M melanoma; MDA-MB-231 breast; RXF 393 renal; SF-268 CNS; SF-295 CNS; M14 melanoma; HCT-15 colon; HT29 colon; SNB-75 CNS; SNB-19 CNS; U251 CNS; PC-3 prostate; SK-MEL-5 melanoma; UACC-62 melanoma; LOX IMVI melanoma; UACC-257 melanoma; SK-MEL-28 melanoma; SF-539 CNS.
Assay in all cases: NCI-60 one-dose screen, 48 h (100 = growth as untreated, 0 = no growth, -100 = all killed)
Common to all, as to details: 10 µM unless noted

The panel holds about 83,000 compounds, 20% with a hit somewhere; the sample as a whole holds those more often.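 Interpretation: 100, growth as untreated; towards 0, rising growth inhibition; 0, no net growth; 0 to -100, cell death. Compounds scoring below 10 were considered active.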 Values without a mark were called inactive. Activity calls are given as the source filed them.

With `O=S(=O)(NCCCNc1cc(-c2cn(-c3ccccc3)nc2-c2ccccc2)ccn1)c1ccc(C(F)(F)F)cc1`, the growth with DU-145 prostate is 75.9%; in the experiment on K-562 leukemia, 15.8%; in the experiment on MALME-3M melanoma it was 70%; with MDA-MB-231 breast, 52.5%; in the experiment on RXF 393 renal, 48%; in the experiment on SF-268 CNS, 58.2%. Further, the growth with SF-295 CNS was 38.8%; in the experiment on M14 melanoma, 53.1%; with HCT-15 colon it was 41%; with HT29 colon it was 20.5%; in the experiment on SNB-75 CNS it was 58.6%; in the experiment on SNB-19 CNS, 66.9%. Also, the growth with U251 CNS is 44.4%; in the experiment on PC-3 prostate, 17.6%; in the experiment on SK-MEL-5 melanoma it was 36.8%; with UACC-62 melanoma, 69.8%; in the experiment on LOX IMVI melanoma, 54%.
For the compound `CC1=C(NCCN2CCCC2)C(=O)c2c(OCc3ccc(C(F)(F)F)cc3)cccc2C1=O`, the growth with DU-145 prostate is 92.1%; with K-562 leukemia it was -14.8% (active); in the experiment with MALME-3M melanoma, 104%; in the experiment on MDA-MB-231 breast it was 81.4%; with RXF 393 renal it was 88.5%; in the experiment on SF-268 CNS, 77.1%. In addition, the growth was 76.7% in the experiment on SF-295 CNS; 65.1% with UACC-257 melanoma; 70.9% in the experiment on HCT-15 colon; 42.4% in the experiment on HT29 colon; 82.1% in the experiment with SNB-75 CNS; 95.3% in the experiment with SNB-19 CNS. Also, the growth was 69.9% in the experiment on U251 CNS; 47.4% in the experiment with PC-3 prostate; 85.2% with SK-MEL-5 melanoma; 99.9% in the experiment with UACC-62 melanoma; 68.4% with LOX IMVI melanoma; 54.6% in the experiment on SK-MEL-28 melanoma.
For `O=C1Nc2ccccc2/C1=C/C(=N/c1nnc(-c2ccccc2)s1)c1ccccc1`, the growth in the experiment with DU-145 prostate is 34.4%; with K-562 leukemia, 20.4%; in the experiment on MALME-3M melanoma, 37.8%; in the experiment on MDA-MB-231 breast, 54.5%; with RXF 393 renal, 27.1%; in the experiment on SF-268 CNS, 60.4%. In addition, the growth in the experiment on SF-539 CNS was 52.7%; in the experiment on M14 melanoma, 75.7%; with HCT-15 colon, 19.8%; in the experiment with HT29 colon, -36.3% (active); in the experiment on SNB-75 CNS it was 78.7%; with SNB-19 CNS, 103%. Besides, the growth in the experiment on PC-3 prostate was 78.4%; in the experiment with SK-MEL-5 melanoma, 93.9%; in the experiment on UACC-62 melanoma it was 71.5%; in the experiment with LOX IMVI melanoma, -86.3% (active); with SK-MEL-28 melanoma, 86.4%.
As to `COc1ccc(C(=O)/C=C/c2cc3ccccc3[nH]c2=O)cc1`, the growth with DU-145 prostate was -26.7% (active); in the experiment with K-562 leukemia, 16.7%; in the experiment on MALME-3M melanoma, 74.2%; in the experiment on MDA-MB-231 breast, 56.3%; in the experiment on RXF 393 renal, 16.6%; in the experiment with SF-268 CNS it was 28.9%. Besides, the growth in the experiment with SF-295 CNS was 48.9%; with UACC-257 melanoma, 59.1%; in the experiment with HCT-15 colon, 46.4%; in the experiment with HT29 colon, 6.09% (active); with SNB-75 CNS, 2% (active); in the experiment with SNB-19 CNS, 70.5%. The growth in the experiment on U251 CNS is 31.7%; in the experiment with PC-3 prostate it was 32.3%; in the experiment on SK-MEL-5 melanoma it was 72.5%; in the experiment with UACC-62 melanoma, 67.7%; with LOX IMVI melanoma, 10.2%; with SK-MEL-28 melanoma, 88.2%.
Turning to `COc1ccc(CN2C(=O)/C(=C\c3cc(OC)c(OC)c(OC)c3)c3cc(OC)ccc32)cc1`, the growth was 7.67% (active) with DU-145 prostate; 1.94% (active) in the experiment on K-562 leukemia; 36.4% with MALME-3M melanoma; 11.1% in the experiment on MDA-MB-231 breast; -53% (active) with RXF 393 renal; 7.98% (active) in the experiment with SF-268 CNS. For the same compound, the growth was 39.7% in the experiment on SF-295 CNS; 25.7% with UACC-257 melanoma; -36.6% (active) with HCT-15 colon; -25.3% (active) with HT29 colon; 28.3% in the experiment on SNB-75 CNS; 59.8% with SNB-19 CNS. Also, the growth in the experiment on U251 CNS is -48% (active); in the experiment on PC-3 prostate, 28.9%; in the experiment with SK-MEL-5 melanoma, 1.57% (active); with UACC-62 melanoma, -10.4% (active); in the experiment with LOX IMVI melanoma, -71.8% (active); in the experiment with SK-MEL-28 melanoma, -31.8% (active).
As for `O=C1c2cccnc2C(=O)c2c1c(C(=O)OCCN1CCCCC1)c1ccccn21`, the growth with DU-145 prostate was -89.7% (active); with K-562 leukemia, -40.9% (active); in the experiment on MALME-3M melanoma it was -74.3% (active); with MDA-MB-231 breast it was -27.9% (active); with RXF 393 renal, -44.5% (active); with SF-268 CNS, -19.8% (active). Moreover, the growth was -37% (active) with SF-295 CNS; -75% (active) in the experiment on UACC-257 melanoma; -20.8% (active) in the experiment on M14 melanoma; -48.4% (active) with HCT-15 colon; -9.8% (active) in the experiment with HT29 colon; -63.7% (active) in the experiment on SNB-75 CNS. Further, the growth in the experiment with SNB-19 CNS is -31.8% (active); in the experiment with PC-3 prostate, 9.27% (active); in the experiment on SK-MEL-5 melanoma it was -97% (active); in the experiment with UACC-62 melanoma, -41.2% (active); with LOX IMVI melanoma, -58.6% (active); in the experiment on SK-MEL-28 melanoma, -37.9% (active).
For `COc1ccc(/C=C2\N=C3Sc4cc(Cl)ccc4C(=O)N3C2=O)cc1`, the growth with DU-145 prostate was 110%; in the experiment with K-562 leukemia it was 94.1%; with MALME-3M melanoma, 101%; with MDA-MB-231 breast it was 100%; with RXF 393 renal, 106%; with SF-268 CNS, 106%. In addition, the growth is 98.7% in the experiment with SF-539 CNS; 99.6% in the experiment on M14 melanoma; 102% in the experiment with HCT-15 colon; 104% with HT29 colon; 76.8% in the experiment on SNB-75 CNS; 101% in the experiment with SNB-19 CNS. The growth in the experiment on PC-3 prostate was 85.5%; in the experiment with SK-MEL-5 melanoma, 99.8%; in the experiment on UACC-62 melanoma, 98%; in the experiment on LOX IMVI melanoma, 98.8%; with SK-MEL-28 melanoma, 103%.
For `CCN(CC)CCCC(C)N/C(=C1\C(=O)NC(=O)\C1=C(/NC(C)CCCN(CC)CC)c1cccc(OC)c1)c1cccc(OC)c1` (stereo not given), the growth in the experiment on DU-145 prostate is 4.62% (active); in the experiment with K-562 leukemia it was -24.6% (active); in the experiment on MALME-3M melanoma, -84.2% (active); with MDA-MB-231 breast it was -50.9% (active); in the experiment on RXF 393 renal, -20.8% (active); with SF-268 CNS, -24% (active). Further, the growth with SF-539 CNS is -80.6% (active); in the experiment with M14 melanoma, -75.1% (active); in the experiment on HCT-15 colon, 5.33% (active); with HT29 colon it was -54.8% (active); in the experiment on SNB-75 CNS, 30.5%; in the experiment on SNB-19 CNS, 23.6%. Besides, the growth in the experiment on PC-3 prostate was -3.13% (active); in the experiment on SK-MEL-5 melanoma it was -91% (active); with UACC-62 melanoma, -14.7% (active); with LOX IMVI melanoma, -68.5% (active); with SK-MEL-28 melanoma, -83% (active).
